Source: PubChem BioAssay (NCI)
Compounds without any hit were thinned out: in the full panel of roughly 83,000, 20% have a hit.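 Cell lines were cultured in 96-well plates, exposed to a single compound concentration, and assessed for percent growth 48 hours later.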 The source made the active and inactive calls. Rule for the calls: active = growth percent below 10; inactive = the rest.

These compounds were tested on MDA-MB-468 breast (assay: NCI-60 one-dose screen, 48 h (100 = growth as untreated, 0 = no growth, -100 = all killed)). Conditions: 10 µM unless noted.

Q: Which growth does the source give for `N#C/C(C(=O)c1ccccc1)=C1/C(=O)Nc2ccccc21` here?
A: 121% (inactive)

Q: `Cc1nc(-n2[nH]c(=O)ccc2=O)sc1N=Nc1ccccc1` was tested. Which growth did it give?
A: 93.8% (inactive)

Q: With `COc1ccc(S(=O)(=O)N2CCN(c3cc4c(cc3F)c(=O)c(C(=O)O)cn4C3CC3)CC2)c(OC)c1` as the compound, how does the growth read?
A: 86.4% (inactive)
